# PubChem BioAssay AID1159580 (chemical genetic matrix, 2015)
# Among all 5,500 compounds or so, about 2,000 (36%) were called active. About 18% were inconclusive and are not listed. This is one part of the list. Unmarked numbers belong to inactive results. No stated cut-off is given here; in the data, active means normalized growth mostly below about 0.91 (no sharp cut-off); inconclusive means no clear call, values can overlap the other calls; inactive means mostly above about 0.92.
# Experiment: chemical genetic growth profiling, strain panel (AID 1159580);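 further: tested at 20 µM; growth read once vehicle control cultures reached saturation at 30 °C; 1 = growth at the plate median or of vehicle wells; lower values mean less growth of the strain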
# Conditions: S. cerevisiae deletion strains, growth OD
compound,measurement,setting,value
COC(=O)/C(C)=C\CC12OC(C)(C)C3CC(C=C4C(=O)c5c(O)c6c(c(CCC(C)(C)Cl)c5OC431)OC1(C)CCC(=C(C)C)C6C1)C2=O (stereo unspecified),normalized growth,"locus YBR021W, strain FUR4, active compounds read low",0.981
same,normalized growth,"locus YBR229C, strain ROT2, active compounds read low",1.02
same,normalized growth,"locus YCL029C, strain bik1, active compounds read low",0.997
same,normalized growth,"locus YDL035C, strain GPR1, active compounds read low",1.01
same,normalized growth,"locus YDL074C, strain BRE1, active compounds read low",0.994
same,normalized growth,"locus YDL101C, strain DUN1, active compounds read low",0.999
same,normalized growth,"locus YDL134C, strain PPH21, active compounds read low",0.976
same,normalized growth,"locus YDL185W, strain tfp1, active compounds read low",1.01
same,normalized growth,"locus YDL192W, strain arf1, active compounds read low",0.985
same,normalized growth,"locus YDR101C, strain arx1, active compounds read low",0.992
same,normalized growth,"locus YDR150W, strain NUM1, active compounds read low",1.02
same,normalized growth,"locus YDR162C, strain NBP2, active compounds read low",1.01
same,normalized growth,"locus YDR318W, strain mcm21, active compounds read low",0.985
same,normalized growth,"locus YDR388W, active compounds read low",1.01
same,normalized growth,"locus YDR502C, strain sam2, active compounds read low",0.961
same,normalized growth,"locus YER110C, active compounds read low",1.02
same,normalized growth,"locus YER155C, strain BEM2, active compounds read low",1.01
same,normalized growth,"locus YER167W, strain BCK2, active compounds read low",1.01
same,normalized growth,"locus YGL078C, strain dbp3, active compounds read low",0.994
same,normalized growth,"locus YGL086W, strain mad1, active compounds read low",0.962
same,normalized growth,"locus YGL248W, strain PDE1, active compounds read low",0.98
same,normalized growth,"locus YGR135W, strain pre9, active compounds read low",0.982
same,normalized growth,"locus YGR252W, strain gcn5, active compounds read low",0.919
same,normalized growth,"locus YHR030C, strain SLT2, active compounds read low",1.02
same,normalized growth,"locus YHR079C, strain IRE1 (second series), active compounds read low",1
same,normalized growth,"locus YHR094C, strain hxt1, active compounds read low",1
same,normalized growth,"locus YHR129C, strain ARP1, active compounds read low",1.01
same,normalized growth,"locus YHR200W, strain rpn10, active compounds read low",0.984
same,normalized growth,"locus YIL066C, strain RNR3, active compounds read low",1.01
same,normalized growth,"locus YIL073C, strain SPO22, active compounds read low",0.987
same,normalized growth,"locus YIL125W, strain kgd1, active compounds read low",0.985
same,normalized growth,"locus YIR030C, strain dcg1, active compounds read low",1.01
same,normalized growth,"locus YJL095W, strain BCK1, active compounds read low",0.959
same,normalized growth,"locus YJL134W, strain LCB3, active compounds read low",1.03
same,normalized growth,"locus YJL168C, strain set2, active compounds read low",1.01
same,normalized growth,"locus YJL187C, strain SWE1 (second series), active compounds read low",0.986
same,normalized growth,"locus YJR043C, strain POL32, active compounds read low",1.02
same,normalized growth,"locus YKL009W, strain mrt4, active compounds read low",0.979
same,normalized growth,"locus YKL068W, active compounds read low",0.999
same,normalized growth,"locus YKL085W, strain MDH1 (second series), active compounds read low",0.997
same,normalized growth,"locus YKL085W, strain MDH1, active compounds read low",0.997
same,normalized growth,"locus YKR001C, strain vps1, active compounds read low",0.952
same,normalized growth,"locus YLR039C, strain RIC1, active compounds read low",0.957
same,normalized growth,"locus YLR058C, strain SHM2, active compounds read low",1
same,normalized growth,"locus YLR102C, strain apc9, active compounds read low",1.01
same,normalized growth,"locus YLR262C, strain YPT6, active compounds read low",0.946
same,normalized growth,"locus YLR268W, strain sec22, active compounds read low",0.975
same,normalized growth,"locus YLR330W, strain CHS5, active compounds read low",1.01
same,normalized growth,"locus YLR342W, strain FKS1 (second series), active compounds read low",0.957
same,normalized growth,"locus YLR371W, strain rom2, active compounds read low",1.02
same,normalized growth,"locus YLR418C, strain cdc73, active compounds read low",0.834 (active)
same,normalized growth,"locus YML016C, strain PPZ1, active compounds read low",1.01
same,normalized growth,"locus YML032C, strain rad52, active compounds read low",0.988
same,normalized growth,"locus YML124C, strain tub3, active compounds read low",1.02
same,normalized growth,"locus YMR078C, strain ctf18, active compounds read low",1
same,normalized growth,"locus YMR223W, strain ubp8, active compounds read low",0.985
same,normalized growth,"locus YMR307W, strain GAS1, active compounds read low",0.955
same,normalized growth,"locus YNL067W, strain RPL9B, active compounds read low",1.02
same,normalized growth,"locus YNL128W, strain TEP1, active compounds read low",1.04
same,normalized growth,"locus YNL153C, strain GIM3, active compounds read low",1
same,normalized growth,"locus YNL233W, strain BNI4, active compounds read low",0.993
same,normalized growth,"locus YNL250W, strain rad50, active compounds read low",1.01
same,normalized growth,"locus YNL271C, strain bni1, active compounds read low",1.01
same,normalized growth,"locus YNL298W, strain CLA4, active compounds read low",1.01
same,normalized growth,"locus YNL307C, strain MCK1, active compounds read low",0.981
same,normalized growth,"locus YNL322C, strain KRE1, active compounds read low",1.03
same,normalized growth,"locus YNR052C, strain pop2, active compounds read low",0.989
same,normalized growth,"locus YOL006C, strain TOP1, active compounds read low",1.06
same,normalized growth,"locus YOL012C, strain htz1",0.7
same,normalized growth,"locus YOL147C, strain pex11, active compounds read low",1
same,normalized growth,"locus YOR061W, strain CKA2, active compounds read low",0.999
same,normalized growth,"locus YOR069W, strain VPS5, active compounds read low",1.02
same,normalized growth,"locus YOR136W, strain idh2, active compounds read low",0.987
same,normalized growth,"locus YOR144C, strain elg1, active compounds read low",1
same,normalized growth,"locus YOR184W, strain ser1, active compounds read low",0.977
same,normalized growth,"locus YOR316C, strain cot1, active compounds read low",0.999
same,normalized growth,"locus YPR119W, strain clb2, active compounds read low",1.01
same,normalized growth,"locus YPR141C, strain kar3, active compounds read low",1.02
same,normalized growth,"locus YPR163C, strain tif3, active compounds read low",1
same,normalized growth,"locus YPR167C, strain met16, active compounds read low",0.982
same,normalized growth,"strain wtn01, active compounds read low",0.969
